# MCF10A rereplic = A quantitative high throughput screen for small molecules that induce DNA re-replication in MCF 10a normal breast cells | MCF 10A DNA re-replication, Hoechst nuclear intensity, 48 h | Potency, µM (highest dose often 46.1 µM), for the others: top-dose activity, positive = re-replication, hits mostly activators | 350,000 tested, 2.9% active | AID 624296, 2012; also: % of control where 0% means no effect; nearly all actives have a fitted effect of over 50% in size
# KB-V1 cytotox = qHTS assay for MDR1-selective chemotherapeutics: Primary screen using the drug-selected MDR subline cells KB-V1. KB-V1 MDR cells viability, CellTiter-Glo, 72 h. Potency, µM (top dose mostly 46.1 µM), most hits filed as cytotoxic. 400,000 tested, 3.4% active. AID 1347076, 2019; also: % is scaled to controls: 0 for no effect and ±100 for the full control effect; nearly all actives have a fitted effect of over 60% in size
#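 Readout: CellTiter-Glo luminescence, 10 min after addition. Cells: KB-V1 MDR subline, 72 h at 37 degrees C with compound. Analysis: corrected, normalized data fitted to concentration-effect curves.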
# SW480 rereplic = A quantitative high throughput screen for small molecules that induce DNA re-replication in SW480 colon adenocarcinoma cells. SW480 DNA re-replication, Hoechst DNA content imaging, 48 h. Potency, µM (series often up to 46.1 µM), inactives show top-dose re-replication activation, hits mostly activators. 340,000 tested, 1.8% active; also: % of control where 0% means no effect; nearly all actives have a fitted effect of over 55% in size
#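 Compounds, transferred as 23 nL by pin tool, were incubated with cells for 48 hr; DNA content per nucleus was then quantified by Hoechst staining and fluorescence plate imaging.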
# RORg inh = qHTS for inhibitors of ROR gamma transcriptional activity. Nuclear receptor ROR-gamma (Mus musculus), P51450. Drosophila S2 Gal4-RORgamma UAS-luciferase reporter, 20 h. Potency, µM (highest dose often 53.6 µM), without a hit: at the highest dose activity change, negative = inhibition, actives largely listed as inhibitors. 310,000 tested, 5.4% active; also: % is scaled to controls: 0 for no effect and ±100 for the full control effect; nearly all actives have a fitted effect of over 60% in size
# Target sequence (P51450 whole entry, looked up, the tested form may be a part): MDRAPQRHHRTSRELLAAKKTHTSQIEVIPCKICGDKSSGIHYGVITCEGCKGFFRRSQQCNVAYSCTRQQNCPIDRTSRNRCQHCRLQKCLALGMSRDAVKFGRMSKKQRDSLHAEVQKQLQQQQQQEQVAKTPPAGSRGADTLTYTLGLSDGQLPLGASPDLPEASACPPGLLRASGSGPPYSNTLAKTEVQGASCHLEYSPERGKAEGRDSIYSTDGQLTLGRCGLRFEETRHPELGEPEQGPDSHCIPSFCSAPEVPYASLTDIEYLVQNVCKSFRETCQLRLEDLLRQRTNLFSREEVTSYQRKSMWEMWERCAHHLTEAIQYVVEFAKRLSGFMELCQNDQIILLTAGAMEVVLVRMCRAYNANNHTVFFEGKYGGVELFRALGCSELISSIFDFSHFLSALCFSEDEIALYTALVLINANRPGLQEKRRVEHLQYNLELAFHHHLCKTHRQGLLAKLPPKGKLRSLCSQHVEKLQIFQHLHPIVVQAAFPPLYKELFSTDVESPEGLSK
#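 Drosophila Schneider cells stably carrying a metallothionein-driven Gal4 DBD–ROR gamma fusion and a UAS-Photinus luciferase reporter were exposed to compound for 1 hr, then induced with copper sulfate (700 uM final) for 20 hr at ambient temperature before luminescence reading.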
# VP16 counter = VP16 counterscreen qHTS for inhibitors of ROR gamma transcriptional activity. Drosophila S2 Gal4-VP16 UAS-luciferase, luminescence, 20 h. Potency, µM (top dose mostly 53.6 µM), for inactives: at the top dose activity, negative = inhibition, usual class: inhibitors. 310,000 tested, 3.5% active. AID 2546, 2010;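 also: Gal4-VP16 expression switched on by copper sulfate through the metallothionein promoter; % is scaled to controls: 0 for no effect and ±100 for the full control effect; nearly all actives have a fitted effect of over 50% in size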
# KB-3-1 cytotox = qHTS assay for MDR1-selective chemotherapeutics: Primary screen using the parental adenocarcinoma cell KB-3-1; KB-3-1 viability, CellTiter-Glo ATP luminescence, 72 h; Potency, µM (highest dose often 46.1 µM), most hits filed as cytotoxic; 400,000 tested, 1.4% active; also: % is scaled to controls: 0 for no effect and ±100 for the full control effect; nearly all actives have a fitted effect of over 60% in size
#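 Cells are dispensed, compounds pinned in, plates held at 37 °C for 72 h, then CellTiter-Glo is added and luminescence read after 10 minutes. Cell line: parental KB-3-1 in phenol-red-free DMEM, 10% FBS.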
# Starred values were filed as active, the others as inactive; i = inactive; ? = inconclusive; . = no result shown; [ ] = remark or other dose. This is a sample that favours compounds with a hit; in the whole collection about 10% have one here. Calls follow the shape of the dose curve; as a rule, active = well fitted curve in the direction sought with a large enough effect; inconclusive = small, poorly fitted or top-dose-only effect, or another doubt; inactive = no such curve, though single readings can be large; an effect the other way counts as inactive or inconclusive. Potency is read from the fitted curve at half-maximal effect.
SMILES,MCF10A rereplic,KB-V1 cytotox,SW480 rereplic,RORg inh,VP16 counter,KB-3-1 cytotox
CCc1ccc(NC(=O)C(=O)c2ccccc2NC(C)=O)cc1,?,23µM*,12%,.,.,i
O=C1NC[C@H](CCCCN2CCN(Cc3ccccc3)C(=O)C2=O)N(Cc2ccccc2)C1=O,.,i,.,.,.,i
CC(C)NC1=C(Cl)C(=O)c2ccccc2C1=O,?,i,13µM*,?,?,?
NC(=O)c1nn(CC(=O)Nc2cccc(S(=O)(=O)N3CCCC3)c2)c(=O)c2ccccc12,0%,i,-9%,.,.,i
COc1ccc(C(=O)N=c2nc3ccccn3s2)cc1,-6%,i,-9%,2.2µM*,4µM*,i
COC(=O)c1c(NC(=O)c2ccco2)sc(C)c1C,?,i,?,5%,-2%,i
O=C(CCC(=O)c1ccccc1)Nc1ccc(F)c(Cl)c1,.,i,.,.,.,i
O=C1CSC(c2cccs2)N1c1ccccc1 (stereo not given),-3%,i,-2%,23%,-1%,?
Cc1sc(N/N=C/c2ccco2)nc1-c1ccccc1,-5%,i,3%,11µM*,?,i
Cc1ccc(C2=NC3(CCCCCC3)NC2=S)cc1,3%,i,-1%,1.4µM*,2.2µM*,i
O=C(c1cccc(F)c1)N1CCC2(CCN(Cc3ccccc3)CC2)CC1,.,.,.,-19%,3%,.
CC(C)N1C(=O)c2ccccc2NC(=O)C1C(=O)NCc1cccc(C(F)(F)F)c1 (stereo not given),.,i,.,.,.,i
CCOc1cc(N2CCOCC2)c(OCC)cc1NC(=O)c1nn(CC)c(=O)c2ccccc12,?,3.7µM*,12%,.,.,?
Cc1ccc(C2CC2c2n[nH]c(=S)n2-c2cccc(Cl)c2)cc1 (stereo not given),23µM*,i,-5%,2.5µM*,7.1µM*,i
Cc1ccc([C@H]2C(C(=O)O)=CC[C@@H](c3ccc(Cl)cc3)N2S(=O)(=O)c2ccccc2C)cc1,?,i,-6%,.,.,i
CC(=O)OC1CC[C@]2(C)C(CC(OC(C)=O)[C@@]3(C)C4=CC(=O)OC(c5ccoc5)[C@]4(C)CCC23)C1(C)C (stereo not given in full),.,.,.,13µM*,-1%,.
O=C(Nc1nc(-c2ccc(Cl)cc2Cl)cs1)c1ccc(OCC2CCCO2)cc1 (stereo not given),16%,9.2µM*,-10%,-37%,18µM*,i
CC(C)(C)c1ccc(C(=O)Nc2ncn[nH]2)cc1,?,i,-1%,4µM*,?,i
CCOc1ccc(C(C)NC(=O)c2cccc(F)c2)cc1 (stereo not given),-1%,?,-2%,34%,-2%,i
C/C(=N/NC(N)=S)c1ccc(Br)s1,0%,8.2µM*,?,1.1µM*,5µM*,?
COc1ccc2[nH]c3c(NCCC4=CCCCC4)ncnc3c2c1,21µM*,9.2µM*,?,?,7.1µM*,3.7µM*
Cc1ccc2c(c1)C(=O)OC(C(=O)Nc1ccc(C(=O)O)cc1)C2 (stereo not given),.,i,.,.,.,i
CCc1cc2c(nc1CC)CCN(CC/C(C)=N/O[C@@H](C)CN1CCCCc3nc(C)c(C)cc31)C2,.,.,.,-1%[10 µM],4%[10 µM],.
COC(=O)c1ccc2nc(-c3ccc(OC)c(OC)c3)c(Cc3ccsc3)n2c1,.,i,.,.,.,i
CCCCC(=O)N(C)c1c(CC)nc2c(OCc3cccc(Cl)c3)cccn12,.,i,.,.,.,i
Cc1nc(-c2cccnc2)sc1C(=O)Nc1ccc(Cl)cc1,10%,18µM*,-8%,?,-6%,i
O=C1OCCN1C(=O)[C@H]1[C@H](c2ccccc2)C(c2ccc(F)cc2)=NN1c1ccc(Br)cc1,9.2µM*,i,23µM*,5%[40.7 µM],-5%[40.7 µM],i
Cc1ccc(Nc2nc(CSc3nnc(-c4ccc(F)cc4)n3C)cs2)cc1,13%,6.5µM*,?,11µM*,3%,?

# Bioassay records as filed in PubChem.
